# The entries come from a sample that favours hits as a whole.
# 12-LOX inh = Primary qHTS assay for inhibitors of human arachidonate 12S-lipoxygenase (ALOX12): Round 2 | Polyunsaturated fatty acid lipoxygenase ALOX12 (Homo sapiens), P18054 | purified 12hLO, xylenol orange hydroperoxide absorbance | Potency, µM (series often up to 108 µM), most hits filed as inhibitors | hit rate 1.1% among 580,000 | AID 1671190, 2021
# Target sequence (P18054 whole entry, looked up): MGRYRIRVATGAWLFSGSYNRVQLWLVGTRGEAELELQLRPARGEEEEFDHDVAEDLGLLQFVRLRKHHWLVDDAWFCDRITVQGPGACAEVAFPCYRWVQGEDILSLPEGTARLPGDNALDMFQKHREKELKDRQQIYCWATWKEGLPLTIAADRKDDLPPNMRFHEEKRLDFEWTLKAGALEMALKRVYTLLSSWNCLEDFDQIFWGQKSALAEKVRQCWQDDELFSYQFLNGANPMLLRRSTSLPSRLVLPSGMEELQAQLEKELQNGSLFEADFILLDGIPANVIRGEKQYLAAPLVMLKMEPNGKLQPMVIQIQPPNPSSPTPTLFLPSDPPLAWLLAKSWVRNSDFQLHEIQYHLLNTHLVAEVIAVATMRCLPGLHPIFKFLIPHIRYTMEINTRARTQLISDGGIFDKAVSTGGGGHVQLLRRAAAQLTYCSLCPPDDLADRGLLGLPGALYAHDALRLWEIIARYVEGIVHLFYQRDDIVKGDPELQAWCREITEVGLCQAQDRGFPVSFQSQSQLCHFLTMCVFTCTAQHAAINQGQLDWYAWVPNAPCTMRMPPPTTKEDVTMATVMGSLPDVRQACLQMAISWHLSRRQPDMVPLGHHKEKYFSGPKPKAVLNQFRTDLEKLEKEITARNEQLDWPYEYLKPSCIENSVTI
#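 Purified human 12hLO (150 nM final) in 25 mM Hepes, 0.01% Triton X-100, pH 7.0 was preincubated 15 min at room temperature with compound. Then 40 uM arachidonic acid was added, 30 min. Hydroperoxide was read by Fe-XO absorbance ratio 573/405 nm.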
# IL1B secr inh = qHTS for Inhibitors of Inflammasome Signaling: IL-1-beta AlphaLISA Primary Screen | hit rate 4.7% among 360,000 | THP-1 LPS/ATP IL-1B secretion, AlphaLISA, 16 h; active compounds read low | AID 743279, 2014 | activity change, % at 57.5 µM; in the data active means activity change below about -50%; inconclusive means mostly about -30% to -49%
#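 THP-1 cells pretreated 1 hr with compounds (up to 57.5 uM final), then stimulated with LPS (250 ng/mL final) plus ATP (1.25 mM final); secreted IL-1B measured by AlphaLISA after 16 hr, decreased signal indicating inhibition.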
# TDP1 cell CPT = qHTS for Inhibitors of human tyrosyl-DNA phosphodiesterase 1 (TDP1): qHTS in cells in presence of CPT; hit rate 12% among 420,000; Potency, µM (series often up to 46.2 µM), usual class: inhibitors; chicken DT40 Tdp1-/-;hTDP1 cells + 20 nM CPT, ATP luminescence, 48 h; further: nearly all actives have a fitted effect of over 55% in size
#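 Chicken DT40 Tdp1-/- cells stably complemented with human TDP1 were seeded at 400 cells/well in medium containing 20 nM camptothecin, exposed to pin-transferred compounds, and grown at 37 °C for at least 48 hr. Viability was read as ATP luminescence.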
# HT1080NT lethal = qHTS for induction of synthetic lethality in tumor cells producing 2HG: qHTS for the HT-1080-NT fibrosarcoma cell line; hit rate 1.6% among 360,000; AID 686970, 2013; HT-1080-NT fibrosarcoma viability, CellTiter-Glo ATP luminescence, 48 h; Potency, µM (series often up to 46.1 µM), most hits filed as cytotoxic;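 further: NT is the 2HG producing partner of a matched IDH1 knockdown line; nearly all actives have a fitted effect of over 55% in size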
#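 HT-1080-NT fibrosarcoma cells (2HG-overproducing), 750 cells/well in RPMI with 5% FBS, dosed after 2 h and incubated 48 h at 37C. CellTiter-Glo luminescence normalized to DMSO and no-cell wells; concentration-response curves fitted and classed.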
# HT1080 IDH1KD tx = qHTS for induction of synthetic lethality in tumor cells producing 2HG: qHTS for the HT-1080-IDH1KD cell line. HT-1080 IDH1 knockdown viability, ATP luminescence, 48 h. Potency, µM (doses to about 46.1 µM), hits mostly cytotoxic. hit rate 2% among 360,000. AID 686971, 2013
#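 Viability of IDH1-knockdown HT-1080 fibrosarcoma cells was assessed by CellTiter-Glo after 48 h at 37 °C with titrated compound; concentration-effect curves were classified by fit quality and response size.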
# TDP1 cell noCPT = qHTS for Inhibitors of human tyrosyl-DNA phosphodiesterase 1 (TDP1): qHTS in cells in absence of CPT. Potency, µM (highest dose often 46.2 µM), most hits filed as inhibitors. AID 686978, 2013. DT40 Tdp1-/- hTDP1 cells, no CPT, ATP luminescence, 48 h. hit rate 15% among 420,000; further: nearly all actives have a fitted effect of over 55% in size
#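 Readout: luminescence from CellTiter-Glo after 30 min in the dark at RT. Cells: DT40 Tdp1-/- with stable hTDP1, 400/well. Exposure: compounds alone, ≥48 hr, 37 °C.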
# Hits are given with their value; . = inactive; ? = inconclusive; / = not tested or not shown; ! = repeats disagree. Unless noted, the call rests on the fitted dose curve; in most records, active means well fitted curve in the direction sought with a large enough effect; inconclusive means small, poorly fitted or top-dose-only effect, or another doubt; inactive means no such curve, though single readings can be large; an effect the other way counts as inactive or inconclusive.
SMILES,12-LOX inh,IL1B secr inh,TDP1 cell CPT,HT1080NT lethal,HT1080 IDH1KD tx,TDP1 cell noCPT
COC(=O)c1ccc(CN(C)C(=O)c2ccc(Cl)c(S(=O)(=O)NC3CC3)c2)cc1,.,/,/,/,/,/
Cc1c(C)c2ccc(OCC(=O)NCCc3ccc(S(N)(=O)=O)cc3)c(C)c2oc1=O,.,/,/,/,/,/
COc1ccc(C)c2sc(=NC(=O)c3ccccc3)n(C)c12,.,.,?,.,.,20.6µM
CCOC(=O)CC1C(=O)NCCN1C(=S)NC(=O)c1ccc(C)c(Br)c1 (stereo not drawn),?,.,5.8µM,.,.,5.2µM
[N-]=[N+]=NC[C@H](Cc1ccccc1)N1CC[C@@H](NC(=O)OCc2ccccc2)CCC1=O,.,.,?,.,.,16µM
CSCC(=O)N[C@H]1CN(Cc2cn(CCO)nc2C)C[C@@H]1C1CC1,.,/,/,/,/,/
Cc1cc2nc(-c3ccccc3Br)n(/C=C(\c3ccccc3)n3c(=O)[nH]c4ccccc43)c2cc1C,.,.,16µM,.,.,23µM
CC(C)(C)OC(=O)N1CCC(NC(=O)c2[nH]cnc2C(=O)Nc2ccccc2)CC1,.,.,?,.,.,?
CCn1c(C)c(C)c2cc(C(=O)NCCCN3CCN(C)CC3)ccc21,.,.,.,.,.,.
COc1ccc(C(=O)c2cn(Cc3ccccc3F)c3ccc(F)cc3c2=O)cc1,.,/,?,/,/,21µM
CCn1c(=O)c2sccc2n2c(CCC(=O)NCc3ccc(Cl)cc3)nnc12,.,/,?,/,/,21µM
COC(=O)c1ccc(NC(=O)c2cccc(N3C(=O)CCC3=O)c2)cc1,.,.,.,.,.,.
COc1cc(OC)c(OC)cc1CNC(=O)c1cccc(S(=O)(=O)N2CCc3ccccc3C2)c1,.,.,13µM,?,.,8.2µM
COC(=O)Nc1cc(C)nc2ccccc12,.,.,.,.,.,.
Cc1ccc(-c2ocnc2C(=O)Nc2ccccc2NC(=O)c2ccccn2)cc1,.,?,20.6µM,?,?,?
Cc1ccc(CN(Cc2ccco2)C(=O)COc2c(C)cc(C)cc2C)cc1,?,/,23µM,/,/,9.2µM
COc1ccc2c(c1)C(CC(C)=O)N(c1ccc(-c3cnc(OC)nc3)cc1)C(c1ccsc1)=C2 (stereo not drawn),.,.,.,.,.,?
O=c1ccc(=O)n(-c2ccccc2)[nH]1,.,.,16.4µM,.,.,?
Cc1ccc(Cl)cc1NC(=O)CSc1ncc(-c2ccc(F)cc2)o1,.,/,/,/,/,/
O=C(Nc1ccc(Cc2ccncc2)cc1)c1cccs1,.,-75,?,.,.,.
COc1ccc(-n2c(C)c(C(C)=O)c(C(C)=O)c2C)cc1OC,.,.,.,.,.,.
CCOC(=O)c1c(N)n(-c2ccc(CC)cc2)c2nc3ccccc3nc12,?,/,23µM,/,/,?
CCCC1(CCC)NC(=O)N(CC(=O)Nc2ccc(Cl)c(S(=O)(=O)N3CCOCC3)c2)C1=O,.,-62.7,?,.,.,?
CCOC(=O)C1=C(C)N=c2sc(=Cc3cc(Cl)c(OCC(=O)O)c(OC)c3)c(=O)n2C1c1ccccc1Cl (stereo not drawn),?,.,?,?,.,21µM
CN(CC(=O)Nc1cccc(C(F)(F)F)c1)S(=O)(=O)c1ccc2[nH]c3c(c2c1)CCCC3,.,/,?,/,/,?
SMILES,12-LOX inh,IL1B secr inh,TDP1 cell CPT,HT1080NT lethal,HT1080 IDH1KD tx,TDP1 cell noCPT
COc1ccc(-c2cnc(C)o2)cc1S(=O)(=O)Nc1ccc(NC(C)=O)cc1,?,/,.,/,/,.
CC(c1nc2ccccc2n1CC(=O)N(c1ccccc1)C(C)C)N1CCOCC1 (stereo not drawn),.,/,/,/,/,/
Cc1ccc(-c2c(NC(=O)CN3CCC(C(N)=O)CC3)oc3ccc(Cl)cc3c2=O)cc1,.,/,/,/,/,/
CN(C)C(CNC(=O)c1ccc(C(=O)c2ccccc2)cc1)c1ccccc1 (stereo not drawn),.,.,.,.,.,?
CC1CC(C)CN(C(=O)c2ccc(NC(=O)c3ccc(=O)[nH]c3)cc2)C1 (stereo not drawn),.,.,.,.,.,.
Fc1ccccc1N1CCN(C(c2ccnc3ccccc23)c2nnnn2-c2ccc3c(c2)OCCO3)CC1 (stereo not drawn),.,.,?,.,.,21µM
COc1ccc2c(c1)OC[C@H]1[C@H]2N2C(=O)CN(C)C(=O)[C@@]2(C)[C@H]1c1ccccc1,.,.,?,?,.,.
Cc1cc(C)cc(C(=O)Nc2nnc3n2CCS3)c1,.,/,?,/,/,?
CCc1cccc(CC)c1NC(=O)CN1CC(C)SC1=NC1CCCCC1 (stereo not drawn),.,.,21µM,.,.,13µM
CC1=C(C(=O)N2CCCC(N3CCN(c4cccc(C(F)(F)F)c4)CC3)C2)OCCO1 (stereo not drawn),.,.,?,.,.,?
CC(C)(C)c1ccc(C(=O)CC(Sc2ccc(Cl)cc2)C(=O)O)cc1 (stereo not drawn),?,-97,3.3µM,12µM,15µM,4.1µM
CCCCCn1c(C(C)NC(=O)CCC)nc2ccccc21 (stereo not drawn),.,.,12µM,.,.,18µM
CN1C(=O)[C@H]2[C@@H](c3ccc(C(F)(F)F)cc3)N[C@]3(CCCN(Cc4ccc(Cl)cc4)C3=O)[C@H]2C1=O,.,.,.,.,.,16µM
COc1cc(/C=N/NC(=O)c2ccc3c(c2)OCO3)ccc1O,.,.,.,.,.,.
Cc1noc(-c2cccs2)c1C(=O)NC1CCc2ccccc21 (stereo not drawn),.,/,/,/,/,/
CCCCOc1ccc(OC(=O)c2cccnc2)cc1,.,.,20.6µM,.,?,16.4µM
CC(C)N(C(=O)[C@H]1C[C@H](CC(=O)NCc2cccc(C(F)(F)F)c2)C(=O)N2CCc3c([nH]c4cc(CCC(=O)N(C)C)ccc34)[C@]12C)C(C)C,.,-67,?,.,.,?
C/C(=N/NC(=O)c1cccs1)c1ccc2ccccc2c1,.,/,/,/,/,/
COc1ccc(/C(C)=N/OC/C(O)=C(\C#N)c2nc3ccccc3[nH]2)cc1OC,.,.,?,?,.,16.4µM
CCNC(=O)NC(=O)CN(CC)c1cccc(C)c1,.,/,/,/,/,/
COc1cccc(CNC(=O)CSCc2cnn(-c3ccccc3)c2-n2cccc2)c1OC,.,?,26µM,.,.,?

# High-throughput results (PubChem BioAssay)
